Data reported in PubChem BioAssay (NCI).
About 79,000 compounds went through this panel and 15% of them were active in at least one assay; those are over-represented in the sample as a whole. The source made the active and inactive calls. No stated cut-off is given here; in the data, active means growth inhibition above about 70%; inactive means the rest.

Experiments:
[1] = NCI Yeast Anticancer Drug Screen. Data for the rad52 strain (AID 147);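 further: 0% = growth of vehicle-treated control cultures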; conditions: S. cerevisiae rad52 mutant growth inhibition, active compounds read high
Outline: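 Vehicle-treated cultures served as the reference for growth inhibition of compound-exposed yeast bearing a DNA repair mutation.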

[2] = NCI Yeast Anticancer Drug Screen. Data for the wt1 strain (AID 149);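 further: 0% = growth of vehicle-treated wt1 cultures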; conditions: S. cerevisiae wt1 strain (SPY 50644) growth inhibition, active compounds read high
Outline: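 Compounds are added to wt1 yeast cultures. Growth is then measured. Inhibition is expressed relative to vehicle-treated controls.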

[3] = NCI Yeast Anticancer Drug Screen. Data for the rad50EPP+ strain (AID 151);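 further: 0% = growth of vehicle-treated control cultures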; conditions: S. cerevisiae rad50 mutant strain, active compounds read high
Outline: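 In this screen, rad50EPP+ yeast were exposed to compounds. Growth inhibition was scored against vehicle-treated controls.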

[4] = NCI Yeast Anticancer Drug Screen. Data for the mgt1 strain (AID 153); conditions: S. cerevisiae mgt1 mutant growth inhibition, active compounds read high
Outline: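 mgt1 strain exposed; growth vs vehicle control recorded as inhibition.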

[5] = NCI Yeast Anticancer Drug Screen. Data for the rad50 strain (AID 155);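 further: 0% = growth of vehicle-only cultures of the same strain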; conditions: S. cerevisiae rad50 strain growth inhibition, active compounds read high
Outline: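 Inhibition values express reduced yeast growth in compound-treated cultures relative to vehicle-treated controls.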

[6] = NCI Yeast Anticancer Drug Screen. Data for the mec2-1 strain (AID 157); conditions: S. cerevisiae mec2-1 strain, active compounds read high
Outline: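 Vehicle-treated cultures served as reference for growth inhibition of compound-exposed mec2-1 yeast.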

[7] = NCI Yeast Anticancer Drug Screen. Data for the rad14 strain (AID 159);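 further: 0% = growth of vehicle-treated control cultures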; conditions: S. cerevisiae rad14 strain growth inhibition, active compounds read high
Outline: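 A mutant yeast strain defective in DNA damage repair is treated with compound; inhibition of its growth is scored against untreated, vehicle-exposed cultures.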

[8] = NCI Yeast Anticancer Drug Screen. Data for the sgs1 mgt1 strain (AID 161);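 further: 0% = growth of cultures given vehicle only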; conditions: S. cerevisiae sgs1 mgt1 strain, active compounds read high
Outline: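 Genetically altered yeast, compound exposure, growth inhibition relative to vehicle.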

[9] = NCI Yeast Anticancer Drug Screen. Data for the CLN2oe strain (AID 163);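 further: 0% = growth of vehicle-only control cultures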; conditions: S. cerevisiae CLN2oe strain, active compounds read high
Outline: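 Inhibition relative to vehicle-treated yeast is reported. Cells: strain with genetic alteration in cell-cycle control, grown with compound.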

[10] = NCI Yeast Anticancer Drug Screen. Data for the cln2 rad14 strain (AID 165);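 further: 0% = growth equal to vehicle treated cultures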; conditions: S. cerevisiae cln2 rad14 strain, active compounds read high
Outline: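 Each compound was tested on cln2 rad14 yeast. Inhibition of growth was calculated against vehicle-exposed controls.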

[11] = NCI Yeast Anticancer Drug Screen. Data for the bub3 strain (AID 167); conditions: S. cerevisiae bub3 mutant strain, active compounds read high
Outline: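 Steps: expose the mutant yeast strain to compound; grow alongside vehicle-treated cultures; measure growth; express inhibition against the vehicle cultures.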

[12] = NCI Yeast Anticancer Drug Screen. Data for the wt2 strain (AID 169);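 further: 0% = growth of vehicle-treated yeast cultures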; conditions: S. cerevisiae wt2 strain growth inhibition, active compounds read high
Outline: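 Inhibition of yeast growth was determined after compound treatment, normalised to controls receiving only vehicle.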

[13] = NCI Yeast Anticancer Drug Screen. Data for the mlh1 strain (AID 171);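 further: 0% = growth of vehicle-treated control cultures of the same strain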; conditions: S. cerevisiae mlh1 strain growth inhibition, active compounds read high
Outline: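 Vehicle-normalised growth inhibition of a repair- or checkpoint-altered yeast strain following compound treatment.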

[14] = NCI Yeast Anticancer Drug Screen. Data for the sgs1 strain (AID 173);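 further: 0% = growth of vehicle-only control cultures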; conditions: S. cerevisiae sgs1 mutant, active compounds read high
Outline: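 Screen format: yeast with repair or checkpoint alterations, compound exposure, growth read relative to vehicle.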

[15] = NCI Yeast Anticancer Drug Screen. Data for the mlh1 rad18 strain (AID 175); conditions: S. cerevisiae mlh1 rad18 strain growth inhibition, active compounds read high
Outline: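 Vehicle-treated cultures served as the reference for growth inhibition in a yeast strain carrying DNA damage repair alterations exposed to each compound.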

[16] = NCI Yeast Anticancer Drug Screen. Data for the rad18 strain (AID 177); conditions: S. cerevisiae rad18 mutant growth inhibition, active compounds read high
Outline: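 Test articles were incubated with altered yeast defective in DNA damage repair. Results are given as inhibition of growth versus vehicle.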

[17] = at 5.0 µM (retest, dose inferred, filed as 0.5)
[18] = at 50.0 µM (retest, dose inferred, filed as 5.0)

Measured: growth inhibition

CCC(C)NC1=NCC(C)S1 (stereo unspecified)
inactive: [1]; at 1.2 µM -9% | [1]; at 3.7 µM -12% | [1]; at 11.0 µM -12% | [1]; at 33.0 µM -29% | [1]; at 100.0 µM -17% | [2]; at 1.2 µM -22% | [2]; at 3.7 µM -14% | [2]; at 11.0 µM -24% | [2]; at 33.0 µM -34% | [2]; at 100.0 µM -28% | [3]; at 1.2 µM -40% | [3]; at 3.7 µM -38% | [3]; at 11.0 µM -27% | [3]; at 33.0 µM -37% | [3]; at 100.0 µM -75% | [4]; at 1.2 µM -18% | [4]; at 3.7 µM -15% | [4]; at 11.0 µM -13% | [4]; at 33.0 µM -19% | [4]; at 100.0 µM -25% | [5]; at 1.2 µM -29% | [5]; at 3.7 µM -20% | [5]; [17] 44% | [5]; at 11.0 µM -32% | [5]; at 33.0 µM -34% | [5]; [18] 41% | [5]; at 50.0 µM 64.1% | [5]; at 100.0 µM -33% | [6]; at 1.2 µM -40% | [6]; at 3.7 µM -48% | [6]; [17] 42% | [6]; at 11.0 µM -63% | [6]; at 33.0 µM -51% | [6]; [18] 36% | [6]; at 50.0 µM 28.9% | [6]; at 100.0 µM -39% | [7]; at 1.2 µM -17% | [7]; at 3.7 µM -15% | [7]; at 11.0 µM -22% | [7]; at 33.0 µM -21% | [7]; at 100.0 µM -25% | [8]; [17] -9% | [8]; [18] 30% | [8]; at 50.0 µM 58.2% | [9]; at 1.2 µM -5% | [9]; at 3.7 µM 1% | [9]; at 11.0 µM -9% | [9]; at 33.0 µM 0% | [9]; at 100.0 µM -8% | [10]; [17] 44% | [10]; [18] 49% | [10]; at 50.0 µM 65.7% | [11]; at 1.2 µM -6% | [11]; at 3.7 µM -9% | [11]; [17] 19% | [11]; at 11.0 µM -8% | [11]; at 33.0 µM -16% | [11]; at 50.0 µM 57.7% | [11]; at 100.0 µM -17% | [12]; at 1.2 µM -20% | [12]; at 3.7 µM -21% | [12]; at 11.0 µM -28% | [12]; at 33.0 µM -26% | [12]; at 100.0 µM -22% | [13]; at 1.2 µM -27% | [13]; at 3.7 µM -27% | [13]; at 11.0 µM -22% | [13]; at 33.0 µM -36% | [13]; at 100.0 µM -42% | [14]; at 1.2 µM -26% | [14]; at 3.7 µM -21% | [14]; at 11.0 µM -16% | [14]; at 33.0 µM -38% | [14]; at 100.0 µM -29% | [15]; [17] 47% | [15]; [18] 27% | [15]; at 50.0 µM 62.6% | [16]; at 1.2 µM -12% | [16]; at 3.7 µM 0% | [16]; at 11.0 µM -6% | [16]; at 33.0 µM -26% | [16]; at 100.0 µM -32%
active: [11]; [18] 98%

CSc1nc(C)c(CCOC(C)=O)c(N=P(c2ccccc2)(c2ccccc2)c2ccccc2)n1
active: [1]; at 100.0 µM 92% | [2]; at 100.0 µM 92% | [4]; at 100.0 µM 90% | [5]; at 50.0 µM 92.2% | [5]; at 100.0 µM 90% | [6]; at 50.0 µM 94.3% | [6]; at 100.0 µM 90% | [7]; at 100.0 µM 87% | [8]; at 50.0 µM 96.5% | [9]; at 100.0 µM 77% | [10]; [18] 86% | [10]; at 50.0 µM 74.8% | [11]; [18] 93% | [11]; at 50.0 µM 95.6% | [11]; at 100.0 µM 92% | [12]; at 100.0 µM 92% | [13]; at 100.0 µM 92% | [14]; at 100.0 µM 93% | [15]; at 50.0 µM 94.6% | [16]; at 100.0 µM 91%
inactive: [1]; at 1.2 µM 10% | [1]; at 3.7 µM 4% | [1]; at 11.0 µM -3% | [1]; at 33.0 µM -9% | [2]; at 1.2 µM 9% | [2]; at 3.7 µM 5% | [2]; at 11.0 µM -2% | [2]; at 33.0 µM -3% | [3]; at 1.2 µM 12% | [3]; at 3.7 µM 5% | [3]; at 11.0 µM 1% | [3]; at 33.0 µM 1% | [3]; at 100.0 µM 13% | [4]; at 1.2 µM 10% | [4]; at 3.7 µM 2% | [4]; at 11.0 µM -2% | [4]; at 33.0 µM -15% | [5]; at 1.2 µM 7% | [5]; at 3.7 µM -8% | [5]; [17] 16% | [5]; at 11.0 µM -21% | [5]; at 33.0 µM -1% | [5]; [18] 42% | [6]; at 1.2 µM 12% | [6]; at 3.7 µM 8% | [6]; [17] -14% | [6]; at 11.0 µM 1% | [6]; at 33.0 µM 1% | [6]; [18] 3% | [7]; at 1.2 µM 9% | [7]; at 3.7 µM 2% | [7]; at 11.0 µM -4% | [7]; at 33.0 µM -5% | [8]; [17] -2% | [8]; [18] 22% | [9]; at 1.2 µM 18% | [9]; at 3.7 µM 10% | [9]; at 11.0 µM 0% | [9]; at 33.0 µM 3% | [10]; [17] 3% | [11]; at 1.2 µM 4% | [11]; at 3.7 µM 6% | [11]; [17] 10% | [11]; at 11.0 µM 3% | [11]; at 33.0 µM 3% | [12]; at 1.2 µM 10% | [12]; at 3.7 µM 3% | [12]; at 11.0 µM -4% | [12]; at 33.0 µM -1% | [13]; at 1.2 µM 12% | [13]; at 3.7 µM 5% | [13]; at 11.0 µM -2% | [13]; at 33.0 µM -2% | [14]; at 1.2 µM 7% | [14]; at 3.7 µM 3% | [14]; at 11.0 µM -4% | [14]; at 33.0 µM -2% | [15]; [17] 0% | [15]; [18] 23% | [16]; at 1.2 µM 16% | [16]; at 3.7 µM 12% | [16]; at 11.0 µM 4% | [16]; at 33.0 µM 3%

CC(C)(C)N=C(NO)c1ccccc1
active: [5]; at 50.0 µM 70.2% | [8]; at 50.0 µM 74%
inactive: [1]; at 1.2 µM 0% | [1]; at 3.7 µM 1% | [1]; at 11.0 µM 8% | [1]; at 33.0 µM 25% | [1]; at 100.0 µM 68% | [2]; at 1.2 µM 0% | [2]; at 3.7 µM 0% | [2]; at 11.0 µM 5% | [2]; at 33.0 µM 8% | [2]; at 100.0 µM 45% | [3]; at 1.2 µM 0% | [3]; at 3.7 µM 3% | [3]; at 11.0 µM 14% | [3]; at 33.0 µM 35% | [3]; at 100.0 µM 63% | [4]; at 1.2 µM -2% | [4]; at 3.7 µM 1% | [4]; at 11.0 µM 2% | [4]; at 33.0 µM 27% | [4]; at 100.0 µM 57% | [5]; at 1.2 µM -2% | [5]; at 3.7 µM -1% | [5]; [17] -6% | [5]; at 11.0 µM 2% | [5]; at 33.0 µM 14% | [5]; [18] 41% | [5]; at 100.0 µM 55% | [6]; at 1.2 µM -3% | [6]; at 3.7 µM 0% | [6]; [17] -2% | [6]; at 11.0 µM 2% | [6]; at 33.0 µM 12% | [6]; [18] 2% | [6]; at 50.0 µM 2.9% | [6]; at 100.0 µM 53% | [7]; at 1.2 µM -3% | [7]; at 3.7 µM -3% | [7]; at 11.0 µM 0% | [7]; at 33.0 µM 10% | [7]; at 100.0 µM 46% | [8]; [17] 7% | [8]; [18] 55% | [9]; at 1.2 µM -9% | [9]; at 3.7 µM -7% | [9]; at 11.0 µM -2% | [9]; at 33.0 µM -4% | [9]; at 100.0 µM 47% | [10]; [17] 8% | [10]; [18] 49% | [10]; at 50.0 µM 43.7% | [11]; at 1.2 µM -6% | [11]; at 3.7 µM -9% | [11]; [17] -11% | [11]; at 11.0 µM -4% | [11]; at 33.0 µM -9% | [11]; [18] 42% | [11]; at 50.0 µM 0.3% | [11]; at 100.0 µM 27%
